Results reported in PubChem BioAssay.
Active and inactive are the calls of the source. Unless noted, how the calls were made is not given here.

Tests used:
[1] = compounds binding Alexa647 anti-His antibody – biochemical, small-molecule microarray, 635 nm fluorescence, artefact control for SMM control protein annotation, primary screen (AID 1128); conditions: higher = more signal;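 further: score merges feature fluorescence with signal-to-noise for each printed compound spot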
[2] = system: Human papillomavirus type 1a E7 protein (residues 1-88); assay: HPV1a E7 small-molecule binders, primary screen, biochemical, small-molecule microarray, residues 1-88, 635 nm (AID 1129); conditions: small-molecule microarray binding, fluorescence 635 nm; higher = more signal
[3] = biological target: Focal adhesion kinase 1 (Homo sapiens) (UniProt Q05397); assay: PTK2 protein binding on printed compound slides – biochemical, small-molecule microarray, 635/667 nm fluorescence, BSA, DTT, primary screen (AID 1130); conditions: 635 nm fluorescence, higher = more signal;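 further: composite of spot emission at 667 nm and signal to noise over triplicate slides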
Chain of Focal adhesion kinase 1 (Homo sapiens) (Q05397 whole entry, looked up): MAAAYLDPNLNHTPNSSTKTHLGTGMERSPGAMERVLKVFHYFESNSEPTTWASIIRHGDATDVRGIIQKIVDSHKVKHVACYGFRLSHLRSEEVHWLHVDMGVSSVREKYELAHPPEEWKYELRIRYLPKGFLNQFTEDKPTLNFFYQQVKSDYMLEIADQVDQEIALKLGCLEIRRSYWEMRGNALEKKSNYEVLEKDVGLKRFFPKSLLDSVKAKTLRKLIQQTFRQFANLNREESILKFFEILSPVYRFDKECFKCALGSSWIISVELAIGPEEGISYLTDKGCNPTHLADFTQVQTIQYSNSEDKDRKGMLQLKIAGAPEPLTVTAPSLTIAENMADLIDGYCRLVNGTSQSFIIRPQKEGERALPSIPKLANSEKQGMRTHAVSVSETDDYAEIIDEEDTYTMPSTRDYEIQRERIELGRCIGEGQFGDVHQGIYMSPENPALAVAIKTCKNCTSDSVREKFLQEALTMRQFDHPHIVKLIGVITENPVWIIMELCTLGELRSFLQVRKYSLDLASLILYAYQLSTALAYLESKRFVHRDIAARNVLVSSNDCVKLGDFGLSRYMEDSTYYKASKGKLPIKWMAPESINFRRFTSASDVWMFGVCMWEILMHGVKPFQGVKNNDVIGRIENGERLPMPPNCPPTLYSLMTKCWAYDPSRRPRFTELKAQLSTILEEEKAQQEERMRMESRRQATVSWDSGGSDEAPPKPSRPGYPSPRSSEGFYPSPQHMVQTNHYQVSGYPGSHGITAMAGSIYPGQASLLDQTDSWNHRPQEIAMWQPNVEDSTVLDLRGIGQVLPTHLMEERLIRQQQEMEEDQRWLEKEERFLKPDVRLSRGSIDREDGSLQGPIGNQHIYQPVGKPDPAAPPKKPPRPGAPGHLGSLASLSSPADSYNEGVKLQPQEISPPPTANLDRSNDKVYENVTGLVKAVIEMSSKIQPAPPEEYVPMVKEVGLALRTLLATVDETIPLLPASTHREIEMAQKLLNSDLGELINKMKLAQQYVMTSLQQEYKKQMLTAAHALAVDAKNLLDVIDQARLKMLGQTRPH

[4] = system: Fibrinogen (Alexa647-labelled); assay: Alexa647-fibrinogen binding to printed small molecules – biochemical, small-molecule microarray, 635/667 nm fluorescence, artefact control for SMM control-protein annotation, profiling panel (AID 1131); conditions: fibrinogen-A647 binding fluorescence, higher = more signal;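 further: z-score merges 667 nm fluorescence with per-spot signal-to-noise over triplicate slides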
[5] = biological target: Follistatin (Homo sapiens) (UniProt P19883); assay: FST protein binding to printed compounds – biochemical, small-molecule microarray, 635/667 nm fluorescence, primary screen (AID 1132); conditions: 635 nm fluorescence, higher = more signal
Chain of Follistatin (Homo sapiens) (P19883 whole entry, looked up): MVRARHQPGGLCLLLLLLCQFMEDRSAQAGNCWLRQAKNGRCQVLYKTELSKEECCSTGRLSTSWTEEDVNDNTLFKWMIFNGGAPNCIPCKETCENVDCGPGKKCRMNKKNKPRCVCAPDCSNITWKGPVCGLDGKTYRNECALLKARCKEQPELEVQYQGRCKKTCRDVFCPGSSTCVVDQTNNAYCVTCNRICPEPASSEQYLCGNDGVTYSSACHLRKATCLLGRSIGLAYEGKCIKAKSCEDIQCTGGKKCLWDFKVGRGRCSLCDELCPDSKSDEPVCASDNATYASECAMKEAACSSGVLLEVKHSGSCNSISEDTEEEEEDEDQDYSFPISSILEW

[6] = biological target: Fibroblast growth factor 2 (Homo sapiens) (UniProt P09038); assay: basic fibroblast growth factor binding to printed compounds – biochemical, small-molecule microarray, 635/667 nm fluorescence, primary screen (AID 1133); conditions: FGF2, fluorescence 635/667, higher = more signal
Chain of Fibroblast growth factor 2 (Homo sapiens) (P09038 whole entry, looked up): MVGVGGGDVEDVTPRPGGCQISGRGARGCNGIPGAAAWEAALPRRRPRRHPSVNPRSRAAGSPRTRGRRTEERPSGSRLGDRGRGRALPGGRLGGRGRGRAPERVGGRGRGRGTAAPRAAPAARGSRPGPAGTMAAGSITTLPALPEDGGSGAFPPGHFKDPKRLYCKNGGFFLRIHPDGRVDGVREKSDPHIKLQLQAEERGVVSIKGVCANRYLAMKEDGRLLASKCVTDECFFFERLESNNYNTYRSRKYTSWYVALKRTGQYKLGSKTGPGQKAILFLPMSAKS

[7] = JC-1 mitochondrial potential readout, lung cancer cells – cell-based, A549, JC-1 fluorescence, basal, 24 h, 100 nL, profiling panel (AID 1138); conditions: higher = more signal;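 further: A549 lung adenocarcinoma cells under basal conditions with no added stimulus; test concentration not given here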
[8] = system: Lefty1; assay: Lefty1 protein binding to printed compounds – biochemical, small-molecule microarray, 635/667 nm fluorescence, primary screen (AID 1139); conditions: fluorescence 635/667, higher = more signal
[9] = system: wheat germ agglutinin (Triticum aestivum), Alexa647-labelled; assay: Alexa647-WGA lectin binding to printed small molecules – biochemical, small-molecule microarray, 635/667 nm fluorescence, artefact control for SMM control-protein annotation, profiling panel (AID 1140); conditions: WGA-A647 binding, 635 nm fluorescence, higher = more signal;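 further: score merges 667 nm feature emission with signal to noise over triplicate slides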
[10] = biological target: Luciferin 4-monooxygenase (Photinus pyralis) (UniProt P08659); assay: inhibition of purified Photinus pyralis luciferase – biochemical, luminescence, purified enzyme, 2006 set, primary screen (AID 1141); conditions: purified firefly luciferase, SteadyGlo luminescence, 30 min; higher = more signal, called active from +8 up or from −8 down;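 further: cell-free assay with purified firefly luciferase at 100 ng per well in PBS; test concentration not given here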
Chain of Luciferin 4-monooxygenase (Photinus pyralis) (P08659 whole entry, looked up): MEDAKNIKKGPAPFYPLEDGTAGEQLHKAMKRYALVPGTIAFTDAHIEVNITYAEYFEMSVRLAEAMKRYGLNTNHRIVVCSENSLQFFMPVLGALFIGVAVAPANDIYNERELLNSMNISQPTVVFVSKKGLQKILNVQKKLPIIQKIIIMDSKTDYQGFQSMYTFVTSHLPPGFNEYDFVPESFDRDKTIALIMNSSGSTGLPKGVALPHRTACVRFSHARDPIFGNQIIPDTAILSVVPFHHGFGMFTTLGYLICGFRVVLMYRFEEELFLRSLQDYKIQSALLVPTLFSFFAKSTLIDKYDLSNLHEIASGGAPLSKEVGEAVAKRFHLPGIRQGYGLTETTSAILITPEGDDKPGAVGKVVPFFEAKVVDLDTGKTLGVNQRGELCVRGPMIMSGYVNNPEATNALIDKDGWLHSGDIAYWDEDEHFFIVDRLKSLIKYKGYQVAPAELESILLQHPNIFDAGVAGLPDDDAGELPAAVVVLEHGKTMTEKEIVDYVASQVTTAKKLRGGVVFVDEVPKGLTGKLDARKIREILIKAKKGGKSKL

[11] = system: Wnt5a (protein binding on small-molecule microarray); assay: small molecules binding Wnt5a protein – biophysical, small-molecule microarray, 635/667 nm fluorescence, primary screen (AID 1142); conditions: 635 nm fluorescence, higher = more signal;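 further: fluorescence read at 667 nm with signal to noise per printed feature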
[12] = ATP-based viability of Huh7 replicon cells – cell-based, CellTiter-Glo luminescence, basal, 48 h, cytotoxicity control for HCV replication inhibitor project, primary screen (AID 1143); conditions: higher = more signal, called active from +8 up or from −8 down;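 further: Huh7 hepatoma cells carrying a hepatitis C replication reporter with no stimulus; test concentration not given here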
[13] = Pseudomonas biofilm growth suppression – PAO1 strain, BacTiter-Glo luminescence, LB-PBS, primary screen (AID 1144); conditions: P. aeruginosa PAO1 biofilm, 12 h, higher = more signal
[14] = basal CRE-LacZ reporter activity in PC12 – cell-based, unstimulated, primary screen (AID 1145); conditions: no forskolin, luminescence, 4.5 h, higher = more signal, called active from +8 up or from −8 down
[15] = forskolin-driven CRE-LacZ activity in PC12 – cell-based, CRE-LacZ reporter, forskolin-stimulated, primary screen (AID 1146); conditions: luminescence, 4.5 h, higher = more signal, called active from +8 up or from −8 down;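 further: PC12 cells with 6xCRE LacZ reporter stimulated by forskolin 10 µM; beta-galactosidase reporter signal reflecting CREB driven transcription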
[16] = biological target: Streptavidin (Streptomyces avidinii) (UniProt P22629); assay: compounds binding control protein streptavidin – biophysical, small-molecule microarray, 635/667 nm fluorescence, artefact control for SMM compound annotation, primary screen (AID 1147); conditions: higher = more signal;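 further: signal reflects streptavidin binding to arrayed compounds as a control protein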
Chain of Streptavidin (Streptomyces avidinii) (P22629 whole entry, looked up): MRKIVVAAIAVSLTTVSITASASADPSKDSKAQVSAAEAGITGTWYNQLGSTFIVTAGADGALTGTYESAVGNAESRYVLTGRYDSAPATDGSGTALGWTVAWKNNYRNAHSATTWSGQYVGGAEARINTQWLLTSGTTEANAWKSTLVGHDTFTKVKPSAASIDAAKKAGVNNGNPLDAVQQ

[17] = probe aInhba binding on compound microarray – biochemical, small-molecule microarray, 635/667 nm fluorescence, primary screen (AID 1148); conditions: higher = more signal;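 further: score merges 667nm spot fluorescence with signal-to-noise for antibody binding to printed compounds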
[18] = biological target: Torsin-1A (Homo sapiens) (UniProt O14656); assay: TOR1A wild-type binding on microarray – cell lysate, small-molecule microarray, lysate, 635/667 nm, primary screen (AID 1149); conditions: COS7 hTOR1A-WT lysate, 635 nm fluorescence, higher = more signal
Chain of Torsin-1A (Homo sapiens) (O14656 whole entry, looked up): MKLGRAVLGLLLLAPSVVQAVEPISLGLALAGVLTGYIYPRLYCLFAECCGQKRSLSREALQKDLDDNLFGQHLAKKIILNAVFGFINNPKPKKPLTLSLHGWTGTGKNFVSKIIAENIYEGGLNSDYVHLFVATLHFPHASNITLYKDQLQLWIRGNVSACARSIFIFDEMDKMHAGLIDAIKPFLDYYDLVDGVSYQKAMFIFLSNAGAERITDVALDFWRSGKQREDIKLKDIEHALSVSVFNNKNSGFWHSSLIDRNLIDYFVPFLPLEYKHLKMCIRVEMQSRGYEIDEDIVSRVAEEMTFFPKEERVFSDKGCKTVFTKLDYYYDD

[19] = biological target: Torsin-1A (Homo sapiens) (UniProt O14656); assay: torsin A mutant lysate binding on microarrays – cell lysate, small-molecule microarray, COS7 lysate, 635/667 nm fluorescence, primary screen (AID 1150); conditions: COS7 hTOR1A mutant lysate, 635 nm fluorescence, higher = more signal;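 further: score pools 667 nm emission and signal to noise measuring lysate protein binding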
[20] = system: Sonic hedgehog protein (Shh); assay: Sonic hedgehog microarray binding compounds – biochemical, small-molecule microarray, 635/667 nm fluorescence, primary screen (AID 1151); conditions: 635 nm fluorescence, higher = more signal;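 further: Shh protein binding to compounds spotted on small-molecule microarray slides; score combines spot fluorescence intensity with signal-to-noise across triplicate slides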

Row | Compound | composite z-score [1] | composite z-score [2] | composite z-score [3] | composite z-score [4] | composite z-score [5] | composite z-score [6] | z-score [7] | composite z-score [8] | composite z-score [9] | z-score [10] | composite z-score [11] | z-score [12] | z-score [13] | z-score [14] | z-score [15] | composite z-score [16] | composite z-score [17] | composite z-score [18] | composite z-score [19] | composite z-score [20]
1 | Cc1cc(C)cc(N2C(=O)CS(=O)(=O)C2c2cccc([N+](=O)[O-])c2)c1 (stereo not given) | 1.11 | 0.632 | 0.894 | 0.829 | 0.508 | 0.126 | 0.382 | 0.874 | 0.841 | -0.273 (inactive) | 0.223 | -2.18 (inactive) | -0.527 (inactive) | -0.0243 (inactive) | -0.494 (inactive) | 1.26 | 0.952 | 0.513 | 0.897 | 0.659
2 | C=CC[C@]1(C(=O)N2CCOCC2)N=C(c2ccc(OCCCO)cc2)O[C@H]1c1ccccc1 | 1.69 | 1.22 | 0.602 | 0.866 | 0.401 | 0.12 | 0.409 | -0.781 | 1.28 | 1.25 (inactive) | 0.514 | -2.02 (inactive) | -0.248 (inactive) | 1.34 (inactive) | -0.302 (inactive) | 0.954 | 0.0561 | -0.267 | 0.96 | -0.509
3 | N[C@@H](Cc1ccccc1)Cn1cc(-c2ccccc2)nn1 | -0.0727 | 0.184 | -0.0983 | 0.274 | 0.219 | -0.311 | 0.805 | -0.155 | 0.441 | -1.32 (inactive) | -0.15 | -2.58 (inactive) | -0.244 (inactive) | 0.0035 (inactive) | 0.292 (inactive) | 0.861 | -0.0963 | -0.0409 | -0.0827 | 0.0939
4 | O=C1O[C@H](c2ccccc2)[C@H](c2ccccc2)N2[C@H]1[C@@H](C(=O)NC[C@H](O)c1ccccc1)[C@]1(C(=O)Nc3ccc(C#CCCO)cc31)[C@H]2c1ccc(O)cc1 | -1.3 | -1.08 | -0.598 | -1.07 | -1.26 | -0.702 | -1.17 | -0.929 | -1.09 | 0.145 (inactive) | -0.11 | -4.32 (inactive) | -1.16 (inactive) | -0.329 (inactive) | 0.0393 (inactive) | -1.11 | 0.295 | -0.596 | -1.36 | -0.606
5 | C=CC[C@@H](OC(=O)Nc1ccc(OC)cc1)c1ccc(O)c2ccccc12 | 0.235 | 1.17 | 2 | 0.656 | 1.39 | 1.94 | -1.3 | 1.35 | 0.542 | -6.72 (inactive) | 0.42 | -4.89 (inactive) | -1.39 (inactive) | 1.01 (inactive) | 4.3 (inactive) | 0.737 | 0.241 | 1.31 | 0.625 | 2.03
6 | O=C1O[C@@H](c2ccccc2)[C@@H](c2ccccc2)N2[C@@H](c3ccc(OCCO)cc3)[C@]3(C(=O)Nc4ccc(C#CC5=CCCCC5)cc43)[C@@H](C(=O)O)[C@H]12 | 1.42 | 1.01 | 1.31 | 0.865 | 0.878 | 0.34 | -2.48 | 0.46 | 0.997 | -6.59 (inactive) | 0.411 | -2.22 (inactive) | -0.761 (inactive) | -0.348 (inactive) | 7.68 (inactive) | 1.22 | 0.0895 | 0.0714 | 0.97 | 0.658
7 | COc1ccc(C#Cc2ccc3c(c2)[C@]2(C(=O)N3)[C@H](c3ccc(O)cc3)N3[C@H](c4ccccc4)[C@H](c4ccccc4)OC(=O)[C@H]3[C@@H]2C(=O)NC[C@H](O)c2ccccc2)cc1 | 1.35 | 1.21 | 0.32 | 0.556 | 1.03 | 0.487 | -1.26 | 0.751 | 1.01 | -0.835 (inactive) | 0.365 | -3.5 (inactive) | -0.654 (inactive) | -0.0246 (inactive) | -1.12 (inactive) | 0.153 | -0.0606 | 0.215 | 0.488 | 1.05
8 | [N-]=[N+]=NCc1ccccc1[C@H]1OC(c2ccc(OCCCO)cc2)=N[C@@]1(CCS(=O)(=O)c1ccccc1)C(=O)N1CCOCC1 | 0.997 | 0.871 | 0.176 | 1.04 | 1.31 | 1.01 | -0.988 | -0.0664 | 1.35 | -1.26 (inactive) | 1.03 | -0.865 (inactive) | 0.164 (inactive) | 0.526 (inactive) | 0.363 (inactive) | 1.62 | 0.556 | 1.7 | 1.85 | -0.164
9 | O=C1C[C@]2(c3ccc([N+](=O)[O-])cc3)C(=O)N(CC(F)(F)F)c3cc(CO)ccc3[C@H]2N1CC12CC3CC(CC(C3)C1)C2 | -0.239 | -0.369 | 0.0419 | -1.16 | 0.77 | 0.0808 | 0.297 | 0.551 | 0.122 | 1.09 (inactive) | -0.171 | -1.89 (inactive) | -0.892 (inactive) | -0.698 (inactive) | 0.0632 (inactive) | -0.143 | 0.0091 | -0.662 | -0.156 | 0.277
10 | CCOc1cc(C(O)C2C=CC3C(=O)N(c4ccccc4)C(=O)C3N2Nc2ccc([N+](=O)[O-])cc2)ccc1O (stereo not given) | 0.73 | 1.06 | 0.106 | 0.0405 | 0.165 | 0.0474 | -1.52 | 0.107 | 0.14 | -0.021 (inactive) | -0.0182 | -1.04 (inactive) | -0.222 (inactive) | 2.28 (inactive) | 0.507 (inactive) | 0.439 | -0.101 | -0.431 | 0.196 | -0.231
